Only a selection was taken, and hits are over-represented in it overall.
Tg IFNy HTS: blocks Toxoplasma gondii growth in the presence of IFN-gamma; Toxoplasma gondii growth in IFN-gamma-treated host cells; active compounds read low; activity change, negative = inhibition, % (no concentration beside the values); 69,000 tested, 3.8% active; in the data active = activity change below about -70%, passing the limit was not always enough;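 also: host cells are HeLa cells infected with Toxoplasma gondii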
Numbers without * were called inactive; i = inactive; ! = not active in a repeat.

SMILES	Tg IFNy HTS
CCCCCOc1ccc(C(O)C(CN2CCCC2)c2ccccc2)cc1 (centres undefined)	-91.2*
Cc1c(NCc2cccnc2)cccc1C(=O)N1C[C@@H](C)O[C@@H](C)C1	-83.2*
COc1ccc(-c2nc(C)c(CCNC(=O)c3cccs3)s2)cc1	i
Cc1ccc(-c2nc(CCNC(=O)c3cc(C)cc(C)c3)cs2)cc1	433.9
CC1(C)CC(=O)c2cc(-c3ccccc3)n(CC(=O)O)c2C1	18.5
COC1C2CCC1N(C(=O)c1cscn1)C2 (centres undefined)	98.2
O=C(C1CC1)N1CCc2cc(-c3csc(C4CC4)n3)ccc21	-112.5*
CN1CCCC(C(=O)N2CCc3c(nc(-c4ccccc4)[nH]c3=O)C2)C1 (centres undefined)	-3.6
COc1cc(C)c(C(c2ccc(N(C)C)cc2)c2ccc(N(C)C)cc2)cc1C	-96.7*
CNS(=O)(=O)c1ccc(CCC(=O)N2CCC(c3nnc(-c4cccs4)o3)C2)cc1 (centres undefined)	-12.2
O=C(NCCCc1nc2ccccc2[nH]1)c1cnnn1-c1ccccc1	0.6
COc1ccc(-c2nc3c(s2)CN(C(=O)Nc2ccc(Br)cc2)CC3)cc1	-92.5*
COCCN1C(=O)CCc2cc(NC(=O)c3cc(F)ccc3Cl)ccc21	-29.1
CCOc1ccc(-c2nc(Cn3ccn4nc(-c5ccc(C)c(C)c5)cc4c3=O)c(C)o2)cc1	2.0
O=C(CCCc1ccc(-c2ccccc2F)cc1)Nc1ccc(O)cc1	-80.3*
COc1ccc(C(=O)NCCc2sc(-c3ccc(F)cc3)nc2C)cc1	-21.7
COCCN1C(=O)CCc2cc(NS(=O)(=O)c3ccc(OC)c(Cl)c3)ccc21	-5.0
COc1cccc(C(=O)NCCc2sc(-c3ccc(F)cc3)nc2C)c1OC	-10.5
O=C(c1ccncc1)N1C[C@@H]2COc3ccccc3[C@@H]2N1c1ccccc1	3.8
COCCOC(=O)C1=C(C)NC(C)=C(C(=O)OC/C=C/c2ccccc2)C1c1cccc([N+](=O)[O-])c1 (centres undefined)	-72.6*!
Cc1ccc(OC(=O)c2c(-c3ccccc3)nnc3ccccc23)cc1	-105.6*
Cc1ccc(C2(O)CCN(C(=O)c3ccc4sc(N)nc4c3)CC2)nc1	2.9
CS(=O)(=O)NCc1cnc2n1CCN(Cc1cccs1)CC2	-50.3
COc1ccc(-c2nc3c(s2)CN(C(=O)Nc2ccc(OC)cc2OC)CC3)cc1	-18.0
Cc1oc(-c2ccc(C(=O)NC3CCCCC3)cc2)nc1CN1CCN(c2ccccc2)CC1	-34.5
SMILES	Tg IFNy HTS
COc1cccc(NC(=O)Nc2ccc3c(c2)C(=O)N(C)C[C@H](OC)[C@@H](C)CN[C@H](C)CO3)c1	27.7
CC(SC(=O)c1cccs1)C(=O)NCC(=O)O (centres undefined)	-4.1
Cc1nc(-c2ccc(F)cc2)sc1CCNC(=O)c1ccc(Cl)cc1	-57.6
CC(C)C(NC(=O)c1cccc(-n2cnnc2)c1)c1cccs1 (centres undefined)	114.5
O=C1CCc2cc(S(=O)(=O)Nc3ccc4c(c3)OCO4)cc3c2N1CCC3	125.3
FC(F)(F)c1cccc(CN(Cc2ccccn2)CC2CCCO2)c1 (centres undefined)	-9.9
Cc1cccc(C(=O)N2CCC3(CC2)CC(COCC2CC2)N(C)C3)n1 (centres undefined)	-14.9
CS(=O)(=O)c1ccc(CC(=O)O)cc1	15.9
CC(C)C(=O)N1CCC2(CC1)Nc1ccc(Cl)cc1-n1cccc12	45.4
Cc1cc(C)cc(C(=O)NCCc2sc(-c3ccc(F)cc3)nc2C)c1	-77.2*
c1ccc(-c2cn(C3CCN(c4cc(-n5cccn5)ncn4)CC3)nn2)nc1	-20.3
CCO[C@H]1CCN(C(=O)C2CCOC2)[C@H]1Cc1ccccc1 (some centres undefined)	-42.4
COc1ccc(-c2cc(C(=O)NCCc3nc4cc(C)c(C)cc4[nH]3)nn2C)cc1	-1.5
CC1=C(C(=O)NCc2cccc(Cl)c2)C2(CCN(S(=O)(=O)c3cccs3)CC2)OC1=O	18.6
COc1ccc(OCc2nc(C(=O)N3CC(N4CCCCC4C)C3)co2)cc1 (centres undefined)	-6.5
CCOC(=O)c1nc(N2CCN(C(=O)c3ccco3)CC2)c2ccccc2n1	111.9
Cc1ccc(NC(=O)N2CCC3(CC2)NC(=O)c2ccc(F)cc2N3C)cc1C	2.5
CC(=O)N1CCc2sccc2C1c1ccccc1NC(=O)c1ccncc1 (centres undefined)	20.7
CCc1c(C)sc2ncnc(OC3CCCNC3)c12 (centres undefined)	-17.0
CC1=C(C(=O)NCc2ccc3c(c2)OCO3)C2(CCN(S(=O)(=O)c3cccs3)CC2)OC1=O	27.4
O=C(Nc1cccc(OCCN2CCOCC2)c1)c1csc2c1CCCC2	13.6
C=CCn1cnc(-c2ccccc2)c1-c1ccc2onc(C)c2c1	-0.7
COc1cc(OC)cc(C(=O)NCCc2csc(-c3ccc(F)cc3)n2)c1	27.5
O=C(CN1C(=O)CCc2cc(S(=O)(=O)N3CCCC3)ccc21)Nc1ccc2c(c1)OCCO2	17.4
O=C(NC1CCN(Cc2ccccc2)CC1)c1ccc(I)cc1	9.6
SMILES	Tg IFNy HTS
COc1cc(OC)nc(/C=C/c2ccccc2)n1	-12.9
CC(=O)[C@]1(O)Cc2c(O)c3c(c(O)c2[C@@H](O[C@H]2C[C@H](N)[C@H](O)[C@H](C)O2)C1)C(=O)c1ccccc1C3=O	-66.7
Cc1cc(C(=O)N2CCOc3c(O)cc(-c4ccccc4C)cc3C2)no1	-63.2
c1ccc(Oc2nc(NCc3ccco3)nc(NCc3ccco3)n2)cc1	-17.8
Cc1ccc(S(=O)(=O)N(C)C[C@H]2Oc3cc(C#CC4CCCC4)ccc3S(=O)(=O)N([C@@H](C)CO)C[C@H]2C)cc1	-131.8*
CC(C)(C(=O)NCC(F)(F)C(F)(F)F)C(=O)N[C@@H]1C(=O)Nc2ccccc2-c2ccccc21	-89.0*
COc1cc(N2CC[C@@H](OC)[C@@H]2Cc2ccccc2)ncn1	i
CN(C)C(=O)N1CCN(c2ccc3ccc(C(=O)NCCc4ccccc4)cn23)CC1	-2.5
Cc1oc(-c2ccc(C(=O)NC3CCCCCCC3)cc2)nc1CN1CCN(c2ccccc2)CC1	-68.6

Bioassay records from PubChem BioAssay.
